According to ChEMBL document CHEMBL3988442, “University of Dundee, Small-Polar-MMV Screening Library” (2021):
For some of these results: Potency and affinity values are given separately.

What was measured:
Design in all cases: scale not given: direction of the effect not stated beside the values
[1] = target: Protein translocase subunit SecA (Escherichia coli (strain K12)) (UniProt P10408); test: Assay to Identify E. coli SecA ATPase Inhibitors; format: functional; conditions: 30 µM
[2] = target: T1, Ubiquitin-activating enzyme e1, putative (Leishmania donovani (strain BPK282A1)) (UniProt E9BSI1); test: Leishmania donovani Ubiquitin Activating Enzyme (LdE1); format: functional; conditions: 30 µM
T1 sequence (whole entry): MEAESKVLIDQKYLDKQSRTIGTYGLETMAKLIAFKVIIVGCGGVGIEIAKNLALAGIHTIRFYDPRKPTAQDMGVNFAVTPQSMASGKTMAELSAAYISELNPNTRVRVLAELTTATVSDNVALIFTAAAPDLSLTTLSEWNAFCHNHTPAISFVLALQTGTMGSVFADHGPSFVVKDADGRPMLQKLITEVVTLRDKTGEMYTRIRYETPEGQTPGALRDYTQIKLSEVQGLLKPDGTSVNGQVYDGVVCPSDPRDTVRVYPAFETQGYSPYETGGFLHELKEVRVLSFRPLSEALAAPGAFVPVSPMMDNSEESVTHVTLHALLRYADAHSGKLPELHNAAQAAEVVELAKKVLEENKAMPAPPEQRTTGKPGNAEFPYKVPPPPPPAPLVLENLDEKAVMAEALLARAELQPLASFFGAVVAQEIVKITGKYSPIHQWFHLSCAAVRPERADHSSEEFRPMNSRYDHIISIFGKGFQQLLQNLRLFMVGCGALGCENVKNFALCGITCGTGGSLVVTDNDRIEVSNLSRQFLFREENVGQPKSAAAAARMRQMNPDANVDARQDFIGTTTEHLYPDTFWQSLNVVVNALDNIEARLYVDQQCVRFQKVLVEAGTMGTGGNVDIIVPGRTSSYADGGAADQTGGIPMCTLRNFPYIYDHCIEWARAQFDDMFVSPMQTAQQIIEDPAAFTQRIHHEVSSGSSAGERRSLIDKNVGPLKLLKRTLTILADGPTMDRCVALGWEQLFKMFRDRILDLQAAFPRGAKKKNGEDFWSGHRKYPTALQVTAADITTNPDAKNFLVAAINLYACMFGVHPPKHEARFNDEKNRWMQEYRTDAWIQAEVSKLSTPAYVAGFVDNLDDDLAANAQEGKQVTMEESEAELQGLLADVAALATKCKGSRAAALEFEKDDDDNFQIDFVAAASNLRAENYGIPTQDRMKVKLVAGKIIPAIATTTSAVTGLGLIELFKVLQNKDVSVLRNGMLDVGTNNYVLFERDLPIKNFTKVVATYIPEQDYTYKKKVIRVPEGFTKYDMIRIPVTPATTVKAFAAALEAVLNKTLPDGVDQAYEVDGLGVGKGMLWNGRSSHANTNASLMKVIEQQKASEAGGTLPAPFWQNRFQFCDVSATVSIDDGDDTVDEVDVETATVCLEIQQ

[3] = target: AMP-activated protein kinase, AMPK (Homo sapiens) (UniProt P54646+O43741+P54619+Q9UGJ0+Q9Y478+Q13131+Q9UGI9); test: AMP-dependent Kinase enzyme assay. An in vitro enzyme assay that detects ADP turnover that is directly proportional to AMPK activity. This uses naive AMPK that is activated during the assay with MK-8722; format: functional; conditions: 30 µM
[4] = target: Sialic acid-binding Ig-like lectin 9 (Homo sapiens) (UniProt Q9Y336); test: Hs-Siglec9 ALPHAscreen SOP 20170721; conditions: 10 µM
Sequence of Sialic acid-binding Ig-like lectin 9 (Homo sapiens) (Q9Y336 whole entry): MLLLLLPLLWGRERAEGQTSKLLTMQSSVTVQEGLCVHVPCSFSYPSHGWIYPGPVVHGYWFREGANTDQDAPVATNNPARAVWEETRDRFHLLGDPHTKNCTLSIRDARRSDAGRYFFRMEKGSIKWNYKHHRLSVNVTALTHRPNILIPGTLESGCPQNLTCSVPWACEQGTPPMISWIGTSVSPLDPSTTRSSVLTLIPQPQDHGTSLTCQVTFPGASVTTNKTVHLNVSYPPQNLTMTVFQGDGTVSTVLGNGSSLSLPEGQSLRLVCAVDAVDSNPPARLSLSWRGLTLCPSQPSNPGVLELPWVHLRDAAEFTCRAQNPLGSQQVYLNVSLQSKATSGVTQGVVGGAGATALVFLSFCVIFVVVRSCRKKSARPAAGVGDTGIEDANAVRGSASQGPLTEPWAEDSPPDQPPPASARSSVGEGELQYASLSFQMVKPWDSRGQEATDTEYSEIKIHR

Trypanosoma cruzi = test: Trypanosoma cruzi phosphomannomutase and mannose-1-phosphate guanylyltransferase assay; format: functional; conditions: 10 µM
[5] = target: T2, Arginase-2, mitochondrial (Homo sapiens) (UniProt P78540); test: in vitro enzyme assay to detect the production of urea directly proportional to the activity of Arginase II; format: functional; conditions: 33.3 µM; note: in the data most compounds retested in dose-response had high values
T2 sequence (whole entry): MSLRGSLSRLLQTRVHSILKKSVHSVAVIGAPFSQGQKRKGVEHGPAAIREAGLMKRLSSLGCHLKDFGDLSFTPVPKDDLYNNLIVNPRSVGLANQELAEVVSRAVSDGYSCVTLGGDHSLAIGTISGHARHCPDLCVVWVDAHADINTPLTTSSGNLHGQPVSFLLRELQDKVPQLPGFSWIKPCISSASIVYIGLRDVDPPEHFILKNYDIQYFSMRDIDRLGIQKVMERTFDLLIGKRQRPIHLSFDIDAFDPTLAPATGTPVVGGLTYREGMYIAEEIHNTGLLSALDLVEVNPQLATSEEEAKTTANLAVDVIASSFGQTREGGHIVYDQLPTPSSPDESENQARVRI

[6] = target: T3, Proteasome subunit beta (Trypanosoma cruzi) (UniProt O96673); test: Trypanosoma cruzi proteasome chymotrypsin-like activity (TcProtChymo) assay.; note: in the data most compounds retested in dose-response had high values; format: functional; conditions: 9.37 µM
T3 sequence (whole entry): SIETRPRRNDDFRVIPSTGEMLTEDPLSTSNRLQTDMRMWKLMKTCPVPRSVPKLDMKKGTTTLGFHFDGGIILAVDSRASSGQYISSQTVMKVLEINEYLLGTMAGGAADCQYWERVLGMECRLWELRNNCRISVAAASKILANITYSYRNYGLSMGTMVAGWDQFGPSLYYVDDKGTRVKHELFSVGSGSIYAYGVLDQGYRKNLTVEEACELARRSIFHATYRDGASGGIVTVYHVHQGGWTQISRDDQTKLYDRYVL

Homo sapiens = species on record: Homo sapiens; test: To identify inhibition of the IFN signalling (Jak-Stat) pathway via expression of an eGFP reporter gene under the control of an IFN-stimulated response element (ISRE) containing MxA promoter.; format: functional; conditions: 30 µM
[7] = target: T4, Tyrosyl-tRNA synthetase, putative (Trypanosoma cruzi (strain CL Brener)) (UniProt Q4DSP6); test: Trypanosoma cruzi tyrosyl tRNA synthetase (TcYRS) _High Tyrosine SOP; format: functional; conditions: 30 µM; note: in the data most compounds retested in dose-response had high values
T4 sequence (whole entry): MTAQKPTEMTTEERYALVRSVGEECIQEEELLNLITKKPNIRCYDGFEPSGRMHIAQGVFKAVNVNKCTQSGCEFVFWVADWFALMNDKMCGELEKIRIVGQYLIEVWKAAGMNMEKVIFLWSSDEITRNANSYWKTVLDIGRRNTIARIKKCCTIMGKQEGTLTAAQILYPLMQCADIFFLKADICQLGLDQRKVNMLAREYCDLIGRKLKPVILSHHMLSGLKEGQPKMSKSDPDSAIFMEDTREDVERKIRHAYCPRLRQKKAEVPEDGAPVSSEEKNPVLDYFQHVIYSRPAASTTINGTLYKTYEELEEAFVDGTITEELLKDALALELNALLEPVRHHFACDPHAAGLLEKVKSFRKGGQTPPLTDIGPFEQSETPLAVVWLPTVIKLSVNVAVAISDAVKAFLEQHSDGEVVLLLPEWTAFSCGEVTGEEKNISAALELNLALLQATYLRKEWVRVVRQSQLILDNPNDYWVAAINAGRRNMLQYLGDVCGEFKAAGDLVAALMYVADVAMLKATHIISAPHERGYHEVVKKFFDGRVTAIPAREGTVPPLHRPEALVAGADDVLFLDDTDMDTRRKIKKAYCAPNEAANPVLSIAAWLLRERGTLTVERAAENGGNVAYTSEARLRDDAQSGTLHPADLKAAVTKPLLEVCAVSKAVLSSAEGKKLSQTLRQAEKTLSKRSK

[8] = target: T4, Tyrosyl-tRNA synthetase, putative (Trypanosoma cruzi (strain CL Brener)); test: Trypanosoma cruzi tyrosyl tRNA synthetase (TcYRS) SOP; format: functional; conditions: 30 µM
[9] = target: Chromo domain-containing protein 1 (Saccharomyces cerevisiae (strain ATCC 204508 / S288c) (Baker's yeast)) (UniProt P32657); test: ScCHD-1 Enzyme Inhibition Assay; format: functional; conditions: 30 µM; note: in the data most compounds retested in dose-response had high values
Sequence of Chromo domain-containing protein 1 (Saccharomyces cerevisiae (strain ATCC 204508 / S288c) (Baker's yeast)) (P32657 whole entry, the tested form may be a part): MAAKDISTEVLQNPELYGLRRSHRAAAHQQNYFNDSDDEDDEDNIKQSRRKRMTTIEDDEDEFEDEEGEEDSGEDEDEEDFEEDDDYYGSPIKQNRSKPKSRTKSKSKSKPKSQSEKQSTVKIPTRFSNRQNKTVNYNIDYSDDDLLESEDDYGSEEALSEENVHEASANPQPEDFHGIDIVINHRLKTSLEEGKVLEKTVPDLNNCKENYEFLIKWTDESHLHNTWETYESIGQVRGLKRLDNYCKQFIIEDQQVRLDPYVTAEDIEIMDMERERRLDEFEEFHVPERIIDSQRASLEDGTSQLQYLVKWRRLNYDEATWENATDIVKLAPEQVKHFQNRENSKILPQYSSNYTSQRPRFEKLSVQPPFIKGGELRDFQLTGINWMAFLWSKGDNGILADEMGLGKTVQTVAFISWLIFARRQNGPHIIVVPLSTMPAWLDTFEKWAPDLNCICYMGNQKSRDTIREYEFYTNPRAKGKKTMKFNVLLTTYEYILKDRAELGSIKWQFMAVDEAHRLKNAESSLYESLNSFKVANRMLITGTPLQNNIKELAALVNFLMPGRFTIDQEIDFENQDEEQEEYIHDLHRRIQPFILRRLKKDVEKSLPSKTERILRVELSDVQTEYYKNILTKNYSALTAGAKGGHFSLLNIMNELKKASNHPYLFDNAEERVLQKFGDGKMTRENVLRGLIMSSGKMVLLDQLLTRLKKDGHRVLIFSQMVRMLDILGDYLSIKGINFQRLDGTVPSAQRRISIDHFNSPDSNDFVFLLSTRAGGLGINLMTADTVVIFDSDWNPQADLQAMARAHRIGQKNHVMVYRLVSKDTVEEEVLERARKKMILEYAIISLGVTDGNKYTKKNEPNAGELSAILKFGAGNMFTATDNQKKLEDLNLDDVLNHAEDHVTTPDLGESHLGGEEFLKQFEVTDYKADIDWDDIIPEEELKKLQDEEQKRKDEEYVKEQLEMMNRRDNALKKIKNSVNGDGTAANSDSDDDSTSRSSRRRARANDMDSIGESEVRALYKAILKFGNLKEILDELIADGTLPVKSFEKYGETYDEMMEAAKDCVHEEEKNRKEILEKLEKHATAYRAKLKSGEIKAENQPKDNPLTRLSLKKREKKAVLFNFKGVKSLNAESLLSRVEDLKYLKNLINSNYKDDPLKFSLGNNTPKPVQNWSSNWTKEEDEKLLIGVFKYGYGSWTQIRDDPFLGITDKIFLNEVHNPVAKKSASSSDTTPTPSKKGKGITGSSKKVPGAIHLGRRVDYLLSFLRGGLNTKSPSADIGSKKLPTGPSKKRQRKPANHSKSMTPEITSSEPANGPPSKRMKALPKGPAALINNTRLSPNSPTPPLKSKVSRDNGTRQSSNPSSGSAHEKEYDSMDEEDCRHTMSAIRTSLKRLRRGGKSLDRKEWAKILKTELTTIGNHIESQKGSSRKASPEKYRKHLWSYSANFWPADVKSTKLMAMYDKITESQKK

Sequence of Protein translocase subunit SecA (Escherichia coli (strain K12)) (P10408 whole entry): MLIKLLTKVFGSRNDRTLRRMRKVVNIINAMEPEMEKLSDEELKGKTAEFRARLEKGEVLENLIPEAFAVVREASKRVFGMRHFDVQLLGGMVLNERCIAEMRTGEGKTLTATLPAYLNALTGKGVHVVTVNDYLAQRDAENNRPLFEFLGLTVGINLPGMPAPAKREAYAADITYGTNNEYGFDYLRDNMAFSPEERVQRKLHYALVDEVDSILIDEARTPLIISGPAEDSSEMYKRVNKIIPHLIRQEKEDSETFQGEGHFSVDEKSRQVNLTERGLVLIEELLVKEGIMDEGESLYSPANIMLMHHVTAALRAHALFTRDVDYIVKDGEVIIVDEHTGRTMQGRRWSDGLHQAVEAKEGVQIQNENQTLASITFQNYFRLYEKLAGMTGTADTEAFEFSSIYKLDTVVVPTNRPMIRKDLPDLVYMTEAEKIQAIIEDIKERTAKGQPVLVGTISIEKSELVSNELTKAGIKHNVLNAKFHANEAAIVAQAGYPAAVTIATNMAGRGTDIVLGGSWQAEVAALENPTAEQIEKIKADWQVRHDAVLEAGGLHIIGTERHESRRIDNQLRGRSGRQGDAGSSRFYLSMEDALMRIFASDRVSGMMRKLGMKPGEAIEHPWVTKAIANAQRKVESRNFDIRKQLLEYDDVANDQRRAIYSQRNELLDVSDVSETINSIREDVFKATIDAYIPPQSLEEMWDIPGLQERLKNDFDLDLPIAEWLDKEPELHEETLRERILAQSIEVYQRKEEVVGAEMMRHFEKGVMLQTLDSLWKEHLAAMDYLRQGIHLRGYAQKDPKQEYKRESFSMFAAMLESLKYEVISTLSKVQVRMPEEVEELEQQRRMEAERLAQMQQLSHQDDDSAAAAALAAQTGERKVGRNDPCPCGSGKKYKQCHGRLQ

SMILES	Percent Effect [1] [%]	Percent Effect [2] [%]	Percent Effect [3] [%]	Percent Effect [4] [%]	Percent Effect (Trypanosoma cruzi) [%]	Percent Effect [5] [%]	Percent Effect [6] [%]	Percent Effect (Homo sapiens) [%]	Percent Effect [7] [%]	Percent Effect [8] [%]	Percent Effect [9] [%]
CCOc1ncccc1NC(=O)N1CCN(c2cccc(C)c2C)CC1	-0.972	10.8	2.83	-3.7	-10.1	5.36	4.49	15.3	3.96	13.4	1.36
Cc1cccc(CNC(=O)CNc2cc(CO)ccc2Cl)c1	-6.11	2.63	4.86	-0.518	-1.27	1.18	11	-4.91	4.25	7.79	-2.84
O=C(CS(=O)(=O)c1ccccc1Cl)NC1CCCCNC1=O (stereo not given)	-6.72	13	-4.35	4.43	2.43	-1.78	6.93	-3.42	2.91	14.6	-2.31
COc1cc(CN(C)C(=O)Cc2c(C)nn(C)c2C)ccc1OC(F)F	3.46	-9.72	-6.03	-7.7	-5.15	3.09	20.2	55.5	5.26	10.3	0.343
CC(C)CN1CCCn2nc(CNC(=O)c3cccnc3O)cc2C1	-5.79	21.3	-6.62	22.5	6.52	5.73	13.2	13.9	6.01	18.5	-7.12
